Assay results taken from PubChem BioAssay (Tox21).
A number with no mark means an inactive call. Active and inactive are the calls of the source. The call rests on the fitted dose curve; in most records, active means well fitted curve in the direction sought with a large enough effect in the repeat runs; inconclusive means weak or mixed curves; inactive means flat fitted curve, though single readings scatter.

Test: qHTS assay to test for compound auto fluorescence at 460 nm (blue) in HEK293 cells (AID 720678)
Conditions: blue autofluorescence 405/460 nm; series mostly up to 91.3 µM
Source text: National Center for Advancing Translational Sciences [NCATS]
NIH Chemical Genomics Center [NCGC]
U.S. Environmental Protection Agency [EPA]
National Institutes of Environmental Health Sciences [NIEHS]
National Toxicology Program [NTP]
U.S. Food and Drug Administration [FDA]
Compound auto fluorescence often interferes with screening of the compound library against various biological targets and signaling pathways. Some of these compounds may have fluorophoric properties. Such properties may interfere with the assay outputs resulting in false positives and/or negatives. To decrease such complications and ensure the compound activities are relevant in terms of biological response, the Tox21 10K compound library was screened for auto fluorescence.
From the fluorophores used as reporter signals in our screening assays, the auto fluorescence equivalencies of compounds against three fluorophores have been evaluated: Triamterene, Fluorescein and Rose Bengal sodium for blue, green and red fluorescence, respectively. The fluorescence intensities were measured using Excitation/Emission wavelengths at 405/460nm, 485/535nm and 540/590nm for blue, green and red labels, respectively. This assay includes the blue fluorescence data.
Tox21 Assay Protocol Summary:
2,000 HEK293 cells in 5 uL of culture medium containing 10% dialyzed FBS per well were dispensed into black wall/clear bottom 1536-well plates using a Multidrop Combi Dispenser (Thermo Scientific). The assay plates were incubated for 4-5 hr at 37C to allow cell attachment to the well bottom, followed by the transfer of 23 nL compound or DMSO vehicle by a pintool work station (Kalypsys, San Diego, CA). After the assay plates were incubated overnight at 37C and 5% CO2, fluorescence intensities in the assay plates were measured by an Envision (PerkinElmer, Shelton, CT) plate reader using three labels for measuring blue, green and red fluorescence at […] 460, 535 and 590nm respectively.
On the % scale 0 is the no-effect control and ±100 the full control effect.

| Structure (SMILES) | outcome | fluorescence, % of triamterene |
| --- | --- | --- |
| CCCCCCCCCCCC(=O)OC[C@@H](O)[C@H]1OC[C@H](OCCO)[C@H]1OCCO | inactive |  |
| CC(C)=CCC/C(C)=C/CC/C(C)=C/CO | inactive |  |
| CN1CCC(=C2c3ccccc3Sc3ccccc32)CC1 | inactive |  |
| CC1OC(=O)C(C)OC1=O (stereo not given) | inactive |  |
| OC(CN1CCC(Cc2ccc(F)cc2)CC1)c1ccc(Cl)cc1 (stereo not given) | inactive |  |
| CCCCCCCCCCO[C@@H]1O[C@H](CO)[C@@H](O)[C@H](O)[C@H]1O | inactive |  |
| O=C(OCCCCCCOC(=O)c1ccccc1)c1ccccc1 | inactive |  |
| COc1ccc(C)cc1[N+](=O)[O-] | inactive |  |
| CCN(CC)CCOC(=O)C(c1ccccc1)C1CCCCC1 (stereo not given) | inactive |  |
| CCCCC(CC)COC(=O)CCCCCCCCC(=O)OCC(CC)CCCC (stereo not given) | inactive |  |
| c1cc(CCCc2ccncc2)ccn1 | inactive |  |
| O=C(O)c1ccco1 | inactive |  |
| C[C@@H]1C[C@H]2O[C@@]3(O[C@@H]2C(C)(C)O)[C@H](O)[C@@]2(C)[C@@H]4CC[C@H]5C(C)(C)[C@@H](O[C@@H]6OC[C@@H](O)[C@H](O)[C@H]6O)CC[C@@]56C[C@@]46CC[C@]2(C)[C@@H]13 | inactive |  |
| Cc1ncc(CO)c(C=O)c1O | inactive |  |
| C=C(C)C(=O)OCC | inactive |  |
| Clc1ccc2c(c1)CCc1cccnc1C2=C1CCNCC1 | inactive |  |
| CCCn1cnc2c1c(=O)n(CCCCC(C)=O)c(=O)n2C | inactive |  |
| Brc1c2ccccc2c(Br)c2ccccc12 |  | 0.364% [at 3.72 µM] |
| CCCCC1=NC2(CCCC2)C(=O)N1Cc1ccc(-c2ccccc2-c2nn[nH]n2)cc1 | inactive |  |
| CC[N+](C)(CC)CCOC(=O)C(O)(c1ccccc1)C1CCCCC1 (stereo not given) | inactive |  |

| Structure (SMILES) | outcome | fluorescence, % of triamterene |
| --- | --- | --- |
| CCOCC(O)COc1ccc(NC(=O)CC[S+](C)C)cc1 (stereo not given) | inactive |  |
| CN1CCN(C(c2ccccc2)c2ccccc2)CC1 |  | -0.0167% [at 18.6 µM] |
| CN(C)c1ccc(CCO)cc1 | inactive |  |
| CCCCCCCCO[C@@H]1O[C@H](CO)[C@@H](O)[C@H](O)[C@H]1O | inactive |  |
| COc1cc(Cl)ccc1Oc1ccc(Cl)cc1Cl | inactive |  |
| COc1ccc(-c2nc3ccc(C4=NNC(=O)CC4C)cc3[nH]2)cc1 (stereo not given) | inactive |  |
| CC(=O)NO | inactive |  |
| Cc1cc(C(=O)O)ccc1[N+](=O)[O-] | inactive |  |
| C=CCOC(=O)CCC1CCCCC1 | inactive |  |
| CCN(CC)CCOC(=O)C(Cc1cccc2ccccc12)CC1CCCO1 (stereo not given) |  | 0.0425% [at 18.6 µM] |
| CCc1cc(C2=C(C(=O)O)N(c3ccccc3C(F)(F)F)S(=O)(=O)c3ccccc32)cc2c1OCO2 | inactive |  |
| Cn1c(=O)cc(Oc2ccc(F)cc2F)c2cnc(NCC(C)(C)O)nc21 | inactive |  |
| Nc1ncn([C@H]2C[C@H](O)[C@@H](CO)O2)c(=O)n1 | inactive |  |
| CC(C)(C)Cl | inactive |  |
| Nc1cccc(S(=O)(=O)c2cccc(N)c2)c1 | inactive |  |
| CCCCC(CC)COC(=O)COc1ccc(Cl)cc1Cl (stereo not given) | inactive |  |
| CCCCCCCCCCCCCCCCOS(=O)(=O)O | inactive |  |
| CC(COCCO)OCCO (stereo not given) | inactive |  |
| CCCCCCCCCCCCCCCCCCOS(=O)(=O)O | inactive |  |
| Cc1oc(-c2ccccc2)nc1CCOc1cccc2c1ccn2CCC(=O)O | inactive |  |
